Measured values published in PubChem BioAssay (Tox21).
Results filed as inconclusive are left out. The source made the active and inactive calls. Unless noted, calls come from the whole dose curve; as a rule, active = well fitted curve in the direction sought with a large enough effect in the repeat runs; inconclusive = weak or mixed curves; inactive = no such curve, though single readings can be large; an effect the other way counts as inactive or inconclusive. Positions of bridges follow the written chain, without caps; N, C: chain ends. Non-standard residues stand in square brackets, D forms with d. Residues, ends and D or L forms follow the SMILES beside them. *: point of attachment. Dab(CH2SO3H) = N[C@@H](CCNCS(=O)(=O)O)C(=O)O; X3 = CC[C@@H](C)CCCCC(=O)*; Dab = NCC[C@H](N)C(=O)O

Key:
[1] = qHTS assay for small molecule agonists of the p53 signaling pathway (AID 651631; calls by dose curve; note: nearly all actives have a fitted effect of over 15% in size; note: potency is the fitted concentration of half-maximal effect); details: HCT-116 p53RE-bla reporter, beta-lactamase FRET ratio, 16 h; series mostly up to 73.3 µM
Method in brief: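 Testing took place in human colorectal HCT-116 cells with stable p53RE-driven beta-lactamase. After 16 h of compound exposure at 37 °C, a FRET substrate was added and fluorescence recorded 2 h later.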

[2] = qHTS assay for small molecules that induce genotoxicity in human embryonic kidney cells expressing luciferase-tagged ATAD5 (AID 651632); details: HEK293T ATAD5-luciferase induction, 16 h; series mostly up to 83.3 µM; note: nearly all actives have a fitted effect of over 15% in size; note: potency is the fitted concentration of half-maximal effect
Method in brief: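 Luminescence read-out: after 16 hr compound exposure at 37C, ATAD5-luciferase HEK293T cells received Amplite, 30 min RT, then CCD imaging. A rise in signal marks genotoxic stress.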

[3] = qHTS assay for small molecule agonists of the p53 signaling pathway - cell viability (AID 651633; calls by dose curve; note: nearly all actives have a fitted effect of over 30% in size; note: potency is the fitted concentration of half-maximal effect); details: p53RE-bla HCT-116 viability, ATP luminescence, 16 h; series mostly up to 83.3 µM
Method in brief: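 p53RE-bla cells, seeded at 4,000 per well and rested 5 h at 37 C/5% CO2, received compounds in DMSO for 16 h at 37 C. CellTiter-Glo was then added, and luminescence was read after 30 min at room temperature to gauge cytotoxicity.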

[4] = qHTS assay for small molecules that induce genotoxicity in human embryonic kidney cells expressing luciferase-tagged ATAD5 - cell viability (AID 651634; calls by dose curve; note: nearly all actives have a fitted effect of over 25% in size); details: HEK293T ATAD5-luc cells viability, CellTiter-Fluor, 15.5 h; series mostly up to 83.3 µM
Method in brief: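 HEK293T ATAD5-luc cells, 2,000/well; compound 15.5 hr, 37C/5% CO2; CellTiter-Fluor 30 min, 37C; fluorescence read.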

[5] = qHTS assay for small molecule disruptors of the mitochondrial membrane potential - cell viability (AID 720634; calls by dose curve; note: nearly all actives have a fitted effect of over 20% in size; note: potency is the fitted concentration of half-maximal effect); details: HepG2 viability, ATP luminescence (CellTiter-Glo), 1 h; series mostly up to 83.2 µM
Method in brief: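 Luminescence from CellTiter-Glo (ATP content) gave viability in HepG2 cells, read in the same wells as the MMP dye assay after 1 hr compound exposure at 37 C.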

[6] = qHTS assay for small molecule disruptors of the mitochondrial membrane potential (AID 720635); details: HepG2 mitochondrial membrane potential, Mito-MPS dye ratio; series mostly up to 83.2 µM; note: potency is the fitted concentration of half-maximal effect
Method in brief: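 HepG2 cells (2,000/well) attached overnight at 37C, then took compound for 1 hr at 37C, 5% CO2. Mito-MPS dye was added for 30 min; fluorescence was read at 490/535 nm (monomers) and 540/590 nm (aggregates).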

[7] = qHTS assay to test for compound auto fluorescence at 590 nm (red) in HepG2 cells (AID 720674); details: HepG2 autofluorescence, red 540/590 nm, 1 h; series mostly up to 46 µM
Method in brief: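 Compound auto-fluorescence is scored relative to Rose Bengal sodium, measured at 540/590 nm in live HepG2 cultures after 1 hr compound contact (37 C, 5% CO2).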

[8] = qHTS assay to test for compound auto fluorescence at 535 nm (green) in HepG2 cells (AID 720675); details: green autofluorescence 485/535 nm, 1 h; series mostly up to 46 µM
[9] = qHTS assay to test for compound auto fluorescence at 460 nm (blue) in HEK293 cells (AID 720678); details: blue autofluorescence 405/460 nm; series mostly up to 46 µM
Method in brief: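 HEK293 cells (2,000/well, medium with 10% dialyzed FBS) attached 4-5 hr, then exposed to compound overnight at 37C, 5% CO2. Blue fluorescence read at 405/460 nm, with triamterene as reference fluorophore.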

[10] = qHTS assay to test for compound auto fluorescence at 590 nm (red) in HEK293 cells (AID 720679); details: red autofluorescence 540/590 nm; series mostly up to 46 µM
Method in brief: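 HEK293 cells (2,000/well, 10% dialyzed FBS) attached 4-5 hr, then dosed with compound or DMSO and incubated overnight at 37C, 5% CO2. Red fluorescence read at 540/590 nm, Rose Bengal sodium as reference fluorophore.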

Measured: Potency

Nc1nc(/C(=C/CC(=O)O)C(=O)N[C@@H]2C(=O)N3C(C(=O)O)=CCS[C@H]23)cs1
inactive: all assays above

OCC1(CO)COC(C(Cl)(Cl)Cl)OC1
inactive: all assays above

CC/C(=C(/CC)c1ccc(OP(=O)(O)O)cc1)c1ccc(OP(=O)(O)O)cc1
inactive: all assays above

CC1(C)S[C@@H]2[C@H](NC(=O)[C@@H](NC(=O)N3CCNC3=O)c3ccccc3)C(=O)N2[C@H]1C(=O)O
inactive: all assays above

CN(C)CCC(O)(c1ccccc1)c1ccccc1Cl (centres undefined)
inactive: all assays above

Cc1c(O)c(=O)ccn1C
inactive: all assays above

CSCC[C@H](NC(=O)[C@H](Cc1ccc(OS(=O)(=O)O)cc1)NC(=O)[C@@H](N)CC(=O)O)C(=O)NCC(=O)N[C@@H](Cc1c[nH]c2ccccc12)C(=O)N[C@@H](CCSC)C(=O)N[C@@H](CC(=O)O)C(=O)N[C@@H](Cc1ccccc1)C(N)=O
not listed: [10]
inactive: all other assays above

C[Se]CC[C@H](N)C(=O)O
inactive: all assays above

NC(=O)[C@@H]1C[C@]2(NC(=O)NC2=O)c2cc(F)ccc2O1
inactive: all assays above

C=CC[N+]1([C@H]2C[C@H]3[C@@H]4CC[C@H]5C[C@H](O)[C@@H](N6CCOCC6)C[C@]5(C)[C@H]4CC[C@]3(C)[C@H]2OC(C)=O)CCCC1
inactive: all assays above

CCCC(CCC)C(=O)OC1C[C@H]2CC[C@@H](C1)[N+]2(C)C (some centres undefined)
inactive: all assays above

CC[C@@H](C)CCCCC(=O)N[C@@H](CCNCS(=O)(=O)O)C(=O)N[C@H](C(=O)N[C@@H](CCNCS(=O)(=O)O)C(=O)N[C@H]1CCNC(=O)[C@H]([C@@H](C)O)NC(=O)[C@H](CCNCS(=O)(=O)O)NC(=O)[C@H](CCNCS(=O)(=O)O)NC(=O)[C@H](CC(C)C)NC(=O)[C@@H](CC(C)C)NC(=O)[C@H](CCNCS(=O)(=O)O)NC1=O)[C@@H](C)O (X3-[Dab(CH2SO3H)]T[Dab(CH2SO3H)][Dab][Dab(CH2SO3H)][dL]L[Dab(CH2SO3H)][Dab(CH2SO3H)]T; lactam 4-C)
not listed: [10]
inactive: all other assays above

C[C@@H]1O[C@@H]1P(=O)(O)O
not listed: [10]
inactive: all other assays above

Cc1ncc(C[n+]2csc(CCOP(=O)(O)O)c2C)c(N)n1
inactive: all assays above

CCc1ncnc2cc(OC)c(OC)cc12
inactive: all assays above

C=C1[C@@H]2CC[C@@H](C2)C1(C)C
inactive: all assays above

FC(F)(F)COCC(F)(F)F
inactive: all assays above

CC(=NCc1ccccc1)c1ccccc1O
not listed: [10]
inactive: all other assays above

C[C@H](Cc1ccc(O)c(O)c1)[C@@H](C)Cc1ccc(O)c(O)c1
active: [6] 13.3 µM
inactive: all other assays above

Cc1cnc(C(=O)O)c[n+]1[O-]
inactive: all assays above

C[N+]1(CCCCC[N+]2(C)CCCC2)CCCC1
not listed: [10]
inactive: all other assays above

O=C1CCC(c2ccccc2)(C2CCN(Cc3ccccc3)CC2)C(=O)N1 (centres undefined)
inactive: all assays above

CNCC(=O)N[C@@H](CCCN=C(N)N)C(=O)N[C@H](C(=O)N[C@@H](Cc1ccc(O)cc1)C(=O)N[C@H](C(=O)N[C@@H](Cc1cnc[nH]1)C(=O)N1CCC[C@H]1C(=O)N[C@@H](C)C(=O)O)C(C)C)C(C)C
inactive: all assays above

O=C(O)/C=C/C(=O)Nc1ccc(S(=O)(=O)Nc2nccs2)cc1
inactive: all assays above

COC(=O)C(CN)c1c[nH]c2ccc(OC)cc12 (centres undefined)
inactive: all assays above

C=CC1=C(C(=O)O)N2C(=O)[C@@H](NC(=O)/C(=N/OCC(=O)O)c3csc(N)n3)[C@H]2SC1 (stereo in doubt)
not listed: [10]
inactive: all other assays above

N=C(N)n1cccn1
inactive: all assays above

CC(=O)OCC(=O)[C@@]1(O)CC[C@H]2[C@@H]3CCC4=CC(=O)CC[C@]4(C)C3=CC[C@@]21C
inactive: all assays above

CC(C)(O/N=C(\C(=O)N[C@@H]1C(=O)N2C(C(=O)[O-])=C(C[n+]3ccccc3)CS[C@H]12)c1csc(N)n1)C(=O)O
inactive: all assays above

CCOc1cc(CC(=O)N[C@@H](CC(C)C)c2ccccc2N2CCCCC2)ccc1C(=O)O
inactive: all assays above

O=C1[O][Bi][O]c2ccccc21
inactive: [1] | [2] | [3] | [4] | [5] | [6]

CCCCCCCCOC(=O)c1cc(O)c(O)c(O)c1
active: [1] 61.1 µM | [3] 54.5 µM | [5] 13.7 µM | [6] 6.11 µM
inactive: all other assays above

c1ccc2c(c1)OCC(CN1CCCCC1)O2 (centres undefined)
inactive: all assays above

COc1ccc(/C=N/NC(=O)c2ccncc2)c(C(=O)O)c1OC
inactive: all assays above

Nc1nc(NC2CC2)c2ncn([C@@H]3C=C[C@@H](CO)C3)c2n1
active: [2] 13.3 µM
inactive: all other assays above

CNC(=O)OCc1cccc(COC(=O)NC)n1
inactive: all assays above

COc1ccc([C@@H]2CC(=O)c3c(O)cc(O[C@@H]4O[C@H](CO[C@@H]5O[C@@H](C)[C@H](O)[C@@H](O)[C@H]5O)[C@@H](O)[C@H](O)[C@H]4O)cc3O2)cc1O
inactive: all assays above

CO[C@H]1C[C@H](O[C@H]2[C@H](C)[C@@H](O[C@@H]3O[C@H](C)C[C@H](N(C)C)[C@H]3O)[C@@H](C)C[C@]3(CO3)C(=O)[C@H](C)[C@@H](O)[C@@H](C)[C@@H](C)OC(=O)[C@@H]2C)O[C@@H](C)[C@@H]1O
inactive: all assays above

CN1C(C(=O)Nc2ccccn2)C(=O)c2sc(Cl)cc2S1(=O)=O (centres undefined)
active: [6] 8.41 µM
not listed: [9]
inactive: all other assays above
